Results reported in ChEMBL document CHEMBL1961873, “Compounds: GSK PKIS; Assays: Nanosyn kinase panel” (2012).

Legend:
[1] = target: Serine/threonine-protein kinase MARK2 (Homo sapiens) (UniProt Q7KZI7); details: at 1 µM
[2] = target: PAS domain-containing serine/threonine-protein kinase (Homo sapiens) (UniProt Q96RG2); details: at 0.1 µM
[3] = target: PAS domain-containing serine/threonine-protein kinase (Homo sapiens) (UniProt Q96RG2); details: at 1 µM
[4] = target: Phosphorylase b kinase gamma catalytic chain, skeletal muscle/heart isoform (Homo sapiens) (UniProt Q16816); details: at 0.1 µM
[5] = target: Phosphorylase b kinase gamma catalytic chain, skeletal muscle/heart isoform (Homo sapiens) (UniProt Q16816); details: at 1 µM
[6] = target: T1, Phosphorylase b kinase gamma catalytic chain, liver/testis isoform (Homo sapiens) (UniProt P15735); details: at 0.1 µM
T1 sequence (whole entry): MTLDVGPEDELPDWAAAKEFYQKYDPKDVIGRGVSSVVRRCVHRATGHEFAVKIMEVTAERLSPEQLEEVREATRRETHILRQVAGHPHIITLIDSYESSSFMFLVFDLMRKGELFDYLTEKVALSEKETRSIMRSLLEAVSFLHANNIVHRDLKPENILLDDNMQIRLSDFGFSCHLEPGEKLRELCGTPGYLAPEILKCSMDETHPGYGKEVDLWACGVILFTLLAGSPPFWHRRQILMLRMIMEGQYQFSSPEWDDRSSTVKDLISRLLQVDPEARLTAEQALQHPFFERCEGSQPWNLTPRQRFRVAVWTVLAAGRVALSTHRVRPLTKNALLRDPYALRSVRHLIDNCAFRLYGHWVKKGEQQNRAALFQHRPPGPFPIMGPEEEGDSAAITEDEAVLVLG

[7] = target: T1, Phosphorylase b kinase gamma catalytic chain, liver/testis isoform (Homo sapiens); details: at 1 µM
[8] = target: Serine/threonine-protein kinase pim-1 (Homo sapiens) (UniProt P11309); details: at 0.1 µM
[9] = target: Serine/threonine-protein kinase pim-1 (Homo sapiens) (UniProt P11309); details: at 1 µM
[10] = target: Serine/threonine-protein kinase pim-2 (Homo sapiens) (UniProt Q9P1W9); details: at 0.1 µM
[11] = target: Serine/threonine-protein kinase pim-2 (Homo sapiens) (UniProt Q9P1W9); details: at 1 µM
[12] = target: Serine/threonine-protein kinase pim-3 (Homo sapiens) (UniProt Q86V86); details: at 0.1 µM
[13] = target: Serine/threonine-protein kinase pim-3 (Homo sapiens) (UniProt Q86V86); details: at 1 µM
[14] = target: T2, MAP kinase-activated protein kinase 5 (Homo sapiens) (UniProt Q8IW41); details: at 0.1 µM
T2 sequence (whole entry): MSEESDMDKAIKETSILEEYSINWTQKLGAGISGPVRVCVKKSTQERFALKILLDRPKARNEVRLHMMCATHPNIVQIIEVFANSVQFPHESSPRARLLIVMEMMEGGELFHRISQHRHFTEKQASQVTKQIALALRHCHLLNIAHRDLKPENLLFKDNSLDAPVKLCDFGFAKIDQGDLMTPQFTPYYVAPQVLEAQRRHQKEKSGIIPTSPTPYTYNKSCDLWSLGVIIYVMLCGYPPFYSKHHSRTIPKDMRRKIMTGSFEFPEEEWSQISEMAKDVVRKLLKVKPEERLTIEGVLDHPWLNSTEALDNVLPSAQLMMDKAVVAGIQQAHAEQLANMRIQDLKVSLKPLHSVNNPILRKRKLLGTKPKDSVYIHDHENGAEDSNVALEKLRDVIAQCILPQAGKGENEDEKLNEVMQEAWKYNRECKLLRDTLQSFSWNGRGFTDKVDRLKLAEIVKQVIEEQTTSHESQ

[15] = target: T2, MAP kinase-activated protein kinase 5 (Homo sapiens); details: at 1 µM
[16] = target: Serine/threonine-protein kinase SIK1 (Homo sapiens) (UniProt P57059); details: at 0.1 µM
[17] = target: Serine/threonine-protein kinase SIK1 (Homo sapiens) (UniProt P57059); details: at 1 µM
[18] = target: Serine/threonine-protein kinase SIK2 (Homo sapiens) (UniProt Q9H0K1); details: at 0.1 µM
[19] = target: Serine/threonine-protein kinase SIK2 (Homo sapiens) (UniProt Q9H0K1); details: at 1 µM
[20] = target: T3, Serine/threonine-protein kinase TBK1 (Homo sapiens) (UniProt Q9UHD2); details: at 0.1 µM;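 also: values are the mean TBK1 inhibition, taken from the GSK PKIS screening data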
T3 sequence (whole entry): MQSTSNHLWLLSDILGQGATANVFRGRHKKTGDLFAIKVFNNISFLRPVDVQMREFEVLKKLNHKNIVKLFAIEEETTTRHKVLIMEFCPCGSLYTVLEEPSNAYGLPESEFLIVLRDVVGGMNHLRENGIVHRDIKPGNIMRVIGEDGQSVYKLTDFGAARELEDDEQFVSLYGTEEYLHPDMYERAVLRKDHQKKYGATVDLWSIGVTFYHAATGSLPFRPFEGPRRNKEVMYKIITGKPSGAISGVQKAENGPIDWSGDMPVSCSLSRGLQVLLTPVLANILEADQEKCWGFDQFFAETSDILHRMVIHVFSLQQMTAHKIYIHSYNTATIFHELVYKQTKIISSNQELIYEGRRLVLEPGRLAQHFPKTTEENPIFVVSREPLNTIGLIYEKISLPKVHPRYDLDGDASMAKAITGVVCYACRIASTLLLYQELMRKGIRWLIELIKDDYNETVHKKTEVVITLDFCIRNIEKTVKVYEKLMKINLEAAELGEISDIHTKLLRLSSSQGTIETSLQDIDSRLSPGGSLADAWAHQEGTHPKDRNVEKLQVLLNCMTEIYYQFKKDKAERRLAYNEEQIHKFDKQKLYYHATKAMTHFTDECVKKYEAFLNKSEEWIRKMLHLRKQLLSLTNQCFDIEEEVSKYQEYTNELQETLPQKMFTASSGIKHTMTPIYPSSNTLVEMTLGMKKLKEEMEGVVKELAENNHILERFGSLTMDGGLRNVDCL

Chain of Serine/threonine-protein kinase MARK2 (Homo sapiens) (Q7KZI7 whole entry, the tested form may be a part): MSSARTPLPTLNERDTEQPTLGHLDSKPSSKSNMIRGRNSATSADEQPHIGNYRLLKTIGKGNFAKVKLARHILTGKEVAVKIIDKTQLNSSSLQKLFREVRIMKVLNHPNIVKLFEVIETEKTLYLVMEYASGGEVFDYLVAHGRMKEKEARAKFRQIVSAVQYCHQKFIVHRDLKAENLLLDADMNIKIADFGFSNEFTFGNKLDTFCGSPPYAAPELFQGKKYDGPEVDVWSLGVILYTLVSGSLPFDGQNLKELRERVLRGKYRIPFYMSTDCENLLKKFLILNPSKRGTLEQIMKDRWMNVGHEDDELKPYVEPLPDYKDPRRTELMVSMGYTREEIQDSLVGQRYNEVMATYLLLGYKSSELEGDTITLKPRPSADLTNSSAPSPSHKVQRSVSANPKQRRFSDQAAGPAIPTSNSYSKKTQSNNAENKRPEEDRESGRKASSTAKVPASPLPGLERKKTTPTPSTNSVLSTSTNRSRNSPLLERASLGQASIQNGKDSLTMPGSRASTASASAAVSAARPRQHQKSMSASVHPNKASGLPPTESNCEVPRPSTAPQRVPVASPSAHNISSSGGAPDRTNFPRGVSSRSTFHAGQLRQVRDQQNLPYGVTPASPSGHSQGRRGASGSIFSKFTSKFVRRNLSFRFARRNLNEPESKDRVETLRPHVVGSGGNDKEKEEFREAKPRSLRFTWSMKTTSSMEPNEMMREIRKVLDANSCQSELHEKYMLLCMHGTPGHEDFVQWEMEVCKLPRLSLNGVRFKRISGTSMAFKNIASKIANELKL
Chain of PAS domain-containing serine/threonine-protein kinase (Homo sapiens) (Q96RG2 whole entry, the tested form may be a part, canonical isoform): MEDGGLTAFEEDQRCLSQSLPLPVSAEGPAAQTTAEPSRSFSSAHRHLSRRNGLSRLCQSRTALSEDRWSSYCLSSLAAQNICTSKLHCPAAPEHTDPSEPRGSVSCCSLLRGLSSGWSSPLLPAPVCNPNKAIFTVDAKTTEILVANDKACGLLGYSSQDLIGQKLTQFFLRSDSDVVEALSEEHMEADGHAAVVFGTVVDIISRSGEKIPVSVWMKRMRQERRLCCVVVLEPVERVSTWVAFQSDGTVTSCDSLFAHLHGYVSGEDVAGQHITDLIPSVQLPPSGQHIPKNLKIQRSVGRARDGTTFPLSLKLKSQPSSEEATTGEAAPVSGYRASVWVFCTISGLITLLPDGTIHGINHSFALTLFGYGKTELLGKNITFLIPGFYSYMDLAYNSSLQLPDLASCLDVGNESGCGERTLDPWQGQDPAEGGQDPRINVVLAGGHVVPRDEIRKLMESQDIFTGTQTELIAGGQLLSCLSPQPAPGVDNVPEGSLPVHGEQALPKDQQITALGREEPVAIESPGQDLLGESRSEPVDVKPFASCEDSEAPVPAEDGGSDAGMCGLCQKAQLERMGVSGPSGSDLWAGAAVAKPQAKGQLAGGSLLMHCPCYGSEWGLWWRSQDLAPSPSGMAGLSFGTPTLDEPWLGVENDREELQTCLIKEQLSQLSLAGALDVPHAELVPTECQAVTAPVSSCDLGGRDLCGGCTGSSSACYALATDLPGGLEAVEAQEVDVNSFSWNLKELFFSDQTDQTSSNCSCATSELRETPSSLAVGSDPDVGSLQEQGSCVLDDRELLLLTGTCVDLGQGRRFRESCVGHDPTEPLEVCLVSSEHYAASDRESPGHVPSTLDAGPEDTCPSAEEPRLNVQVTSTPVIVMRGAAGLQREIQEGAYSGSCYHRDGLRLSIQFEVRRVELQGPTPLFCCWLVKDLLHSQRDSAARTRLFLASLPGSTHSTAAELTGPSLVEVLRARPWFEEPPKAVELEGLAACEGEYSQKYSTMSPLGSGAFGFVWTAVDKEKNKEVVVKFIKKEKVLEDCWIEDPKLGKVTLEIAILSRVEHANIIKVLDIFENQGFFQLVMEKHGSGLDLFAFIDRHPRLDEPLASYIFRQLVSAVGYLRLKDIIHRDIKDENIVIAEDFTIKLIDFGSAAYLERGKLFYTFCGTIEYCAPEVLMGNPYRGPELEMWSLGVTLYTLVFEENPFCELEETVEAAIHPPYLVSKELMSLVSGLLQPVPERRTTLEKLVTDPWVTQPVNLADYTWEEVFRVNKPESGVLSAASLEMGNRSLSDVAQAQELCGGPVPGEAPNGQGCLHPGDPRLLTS
Chain of Serine/threonine-protein kinase pim-1 (Homo sapiens) (P11309 whole entry, looked up): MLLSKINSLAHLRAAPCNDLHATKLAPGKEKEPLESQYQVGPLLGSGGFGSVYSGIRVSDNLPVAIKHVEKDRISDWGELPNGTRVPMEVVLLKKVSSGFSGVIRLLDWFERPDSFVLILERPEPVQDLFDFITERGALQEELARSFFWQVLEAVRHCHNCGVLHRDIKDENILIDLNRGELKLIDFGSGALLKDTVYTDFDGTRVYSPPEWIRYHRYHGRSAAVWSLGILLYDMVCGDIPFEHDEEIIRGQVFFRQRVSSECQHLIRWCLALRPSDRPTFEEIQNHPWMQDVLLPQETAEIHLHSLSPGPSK
Chain of Serine/threonine-protein kinase pim-2 (Homo sapiens) (Q9P1W9 whole entry, looked up): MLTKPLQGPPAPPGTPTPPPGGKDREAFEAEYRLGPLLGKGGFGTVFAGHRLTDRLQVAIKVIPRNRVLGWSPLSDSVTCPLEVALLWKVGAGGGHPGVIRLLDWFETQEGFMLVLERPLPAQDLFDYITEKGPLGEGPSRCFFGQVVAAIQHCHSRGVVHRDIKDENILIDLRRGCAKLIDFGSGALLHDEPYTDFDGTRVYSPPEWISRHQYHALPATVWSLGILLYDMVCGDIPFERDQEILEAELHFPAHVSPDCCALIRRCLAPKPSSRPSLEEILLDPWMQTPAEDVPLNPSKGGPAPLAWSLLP
Chain of Serine/threonine-protein kinase SIK2 (Homo sapiens) (Q9H0K1 whole entry, looked up): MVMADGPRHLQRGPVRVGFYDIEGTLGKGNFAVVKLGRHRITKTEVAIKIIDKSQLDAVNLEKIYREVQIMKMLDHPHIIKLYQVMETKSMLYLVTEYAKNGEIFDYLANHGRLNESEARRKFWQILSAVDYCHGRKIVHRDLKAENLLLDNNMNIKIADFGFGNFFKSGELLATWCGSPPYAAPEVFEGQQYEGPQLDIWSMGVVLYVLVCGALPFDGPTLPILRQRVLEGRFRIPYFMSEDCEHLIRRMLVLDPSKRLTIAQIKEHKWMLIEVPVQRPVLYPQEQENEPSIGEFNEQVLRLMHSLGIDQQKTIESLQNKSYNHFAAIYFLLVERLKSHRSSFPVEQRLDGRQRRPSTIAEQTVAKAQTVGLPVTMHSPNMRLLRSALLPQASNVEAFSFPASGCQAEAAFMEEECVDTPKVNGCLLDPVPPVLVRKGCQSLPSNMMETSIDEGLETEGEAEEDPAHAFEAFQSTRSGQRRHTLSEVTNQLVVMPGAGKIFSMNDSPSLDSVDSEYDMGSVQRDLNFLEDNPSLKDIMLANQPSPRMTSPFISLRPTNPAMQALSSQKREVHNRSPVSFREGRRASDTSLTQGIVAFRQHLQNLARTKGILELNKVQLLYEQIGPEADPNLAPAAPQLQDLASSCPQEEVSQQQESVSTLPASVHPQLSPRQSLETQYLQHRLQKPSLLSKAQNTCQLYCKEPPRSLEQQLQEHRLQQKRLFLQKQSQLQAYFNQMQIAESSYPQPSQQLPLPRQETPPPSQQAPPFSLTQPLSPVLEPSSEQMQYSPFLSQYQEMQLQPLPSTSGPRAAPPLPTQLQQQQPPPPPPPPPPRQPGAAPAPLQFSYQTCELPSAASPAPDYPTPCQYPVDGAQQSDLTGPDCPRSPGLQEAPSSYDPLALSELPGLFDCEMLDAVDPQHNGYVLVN
Chain of Phosphorylase b kinase gamma catalytic chain, skeletal muscle/heart isoform (Homo sapiens) (Q16816 whole entry, looked up, canonical isoform): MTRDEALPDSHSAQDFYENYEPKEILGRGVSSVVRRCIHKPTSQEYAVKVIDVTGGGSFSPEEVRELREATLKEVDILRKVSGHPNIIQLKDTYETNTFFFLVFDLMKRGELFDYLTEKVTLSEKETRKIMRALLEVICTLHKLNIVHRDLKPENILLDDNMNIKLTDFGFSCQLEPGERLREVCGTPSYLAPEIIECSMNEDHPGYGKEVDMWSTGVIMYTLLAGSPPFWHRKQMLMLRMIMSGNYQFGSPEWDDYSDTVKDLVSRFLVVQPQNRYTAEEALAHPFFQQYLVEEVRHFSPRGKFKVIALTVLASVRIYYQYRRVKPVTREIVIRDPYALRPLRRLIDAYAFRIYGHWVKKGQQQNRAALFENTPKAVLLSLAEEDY

Fc1cccc(COc2ccc(Nc3ncnc4sc(-c5cccs5)cc34)cc2Cl)c1
inhibition [1]: 4.63%
inhibition [2]: 0.96%
inhibition [3]: -0.11%
inhibition [4]: 2.66%
inhibition [5]: 6.77%
inhibition [6]: -1.25%
inhibition [7]: -2.01%
inhibition [8]: 0.38%
inhibition [9]: 1.29%
inhibition [10]: 0.52%
inhibition [11]: 1.54%
inhibition [12]: 0.47%
inhibition [13]: 1.27%
inhibition [14]: 0.51%
inhibition [15]: 0.8%
inhibition [16]: 0.72%
inhibition [17]: 7.28%
inhibition [18]: 2.25%
inhibition [19]: -2.41%
inhibition [20]: 0.83%

COc1cc(C)c(NC(=O)CN(C)C)cc1Nc1nc(Nc2cccc(F)c2C(N)=O)c2cc[nH]c2n1
inhibition [1]: -0.1%
inhibition [2]: -0.35%
inhibition [3]: -3.17%
inhibition [4]: 8.46%
inhibition [5]: 43.5%
inhibition [6]: 4.74%
inhibition [7]: 8.82%
inhibition [8]: 8.2%
inhibition [9]: 43.2%
inhibition [10]: 0.16%
inhibition [11]: 2.33%
inhibition [12]: 0.35%
inhibition [13]: 16.3%
inhibition [14]: 0.4%
inhibition [15]: 1.56%
inhibition [16]: 1.57%
inhibition [17]: 5.28%
inhibition [18]: 0.18%
inhibition [19]: -4.44%
inhibition [20]: 1.95%

CNC(=O)c1cncc(/C=C/c2c(Cl)cccc2Cl)c1
inhibition [1]: 2.64%
inhibition [2]: -1.52%
inhibition [3]: -0.36%
inhibition [4]: 0.96%
inhibition [5]: 8.72%
inhibition [6]: 4.13%
inhibition [7]: 4.55%
inhibition [8]: -0.49%
inhibition [9]: 1.79%
inhibition [10]: -3.71%
inhibition [11]: -0.92%
inhibition [12]: 1.26%
inhibition [13]: 7.42%
inhibition [14]: 1.11%
inhibition [15]: 1.46%
inhibition [16]: 11.9%
inhibition [17]: 50.9%
inhibition [18]: 2.71%
inhibition [19]: 17.3%
inhibition [20]: 2.82%

NC(=O)c1ccc(-c2nc(-c3ccccn3)c(-c3ccc4c(c3)OCO4)[nH]2)cc1
inhibition [1]: -0.45%
inhibition [2]: 0.34%
inhibition [3]: 1.31%
inhibition [4]: 2.92%
inhibition [5]: 4.79%
inhibition [6]: 3.32%
inhibition [7]: 3.73%
inhibition [8]: -0.68%
inhibition [9]: 0.92%
inhibition [10]: 0.03%
inhibition [11]: 0.78%
inhibition [12]: 0.11%
inhibition [13]: 0.3%
inhibition [14]: 0.77%
inhibition [15]: 1.22%
inhibition [16]: 3.17%
inhibition [17]: 5.25%
inhibition [18]: 7.51%
inhibition [19]: 11.6%
inhibition [20]: 2.24%

COC(=O)Nc1nc2cc(Oc3cccc(NC(=O)Nc4cc(C(F)(F)F)ccc4F)c3)ccc2[nH]1
inhibition [1]: 0.86%
inhibition [2]: 0.12%
inhibition [3]: 0.57%
inhibition [4]: 2.73%
inhibition [5]: 2.22%
inhibition [6]: -0.89%
inhibition [7]: -1.83%
inhibition [8]: -0.25%
inhibition [9]: 0.39%
inhibition [10]: -0.3%
inhibition [11]: 0.76%
inhibition [12]: 0.14%
inhibition [13]: 0.51%
inhibition [14]: -0.26%
inhibition [15]: -2.14%
inhibition [16]: 0.37%
inhibition [17]: 2.51%
inhibition [18]: -0.54%
inhibition [19]: 3.76%

O=C1NC(=O)C(c2ccc(Cl)cc2)=C1Nc1ccc(Cl)c(C(=O)O)c1
inhibition [1]: 2.17%
inhibition [2]: -0.66%
inhibition [3]: -1.05%
inhibition [4]: -1.07%
inhibition [5]: 1.44%
inhibition [6]: -3.95%
inhibition [7]: -5.8%
inhibition [8]: -0.65%
inhibition [9]: -0.5%
inhibition [10]: 1.05%
inhibition [11]: 0.1%
inhibition [12]: 0.19%
inhibition [13]: -0.33%
inhibition [14]: -0.91%
inhibition [15]: -0.59%
inhibition [16]: -6.41%
inhibition [17]: -4.82%
inhibition [18]: -6%
inhibition [19]: -3.21%
inhibition [20]: -0.72%

Nc1ncnc2occ(-c3ccc(NC(=O)Nc4cc(C(F)(F)F)cc(C(F)(F)F)c4)cc3)c12
inhibition [1]: 0.58%
inhibition [2]: 0.36%
inhibition [3]: -1.29%
inhibition [4]: 1.04%
inhibition [5]: 2.55%
inhibition [6]: 1.7%
inhibition [7]: -1.63%
inhibition [8]: 0.69%
inhibition [9]: 0.66%
inhibition [10]: 0.17%
inhibition [11]: 0.27%
inhibition [12]: -1.29%
inhibition [13]: -2.53%
inhibition [14]: 0.61%
inhibition [15]: 0.59%
inhibition [16]: 1.96%
inhibition [17]: 2.47%
inhibition [18]: 3.48%
inhibition [19]: 4.42%
inhibition [20]: -0.65%
